Structures are written as SMILES. Records with an inconclusive call do not appear. Unmarked numbers belong to inactive results. Active and inactive are the calls of the source. Calls come from the whole dose curve; as a rule, active = well fitted inhibition curve with a large enough effect; inconclusive = small, poorly fitted or top-dose-only effect; inactive = no such curve, though single readings can be large or run the other way.
Potency is the fitted concentration of half-maximal effect.

The experiment is described as follows: BET inhibitor-based combinations targeting novel dependencies in MECOM-rearranged (r) AML: HNT-34 cell line (AID 2202234).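 For viability (% of control): plate controls were vehicle wells for no effect and cell-free wells for full effect.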 Note: nearly all actives have a fitted effect of over 35% in size. As to conditions: HNT-34 AML viability, CellTiter-Glo luminescence, 48 h; series mostly up to 46 µM; viability (% of control): at the top concentration. From the text:
Ecotropic viral insertion site 1 (EVI1) is located on chromosome 3q26.2 as part of the MECOM (MDS and EVI1 complex) locus. Under normal hematopoiesis, EVI1 is a regulator of hematopoietic stem cell maintenance and self-renewal and EVI1 levels decrease as the cells differentiate. In approximately 5-10% of de novo acute myeloid leukemia (AML) EVI1 is aberrantly expressed, including Chromosomal inv(3)(q21;q26.2) or t(3;3)(q21;q26.2) alterations (MECOM-r) that account for about 50% of AML with EVI1 overexpression 31. AMLs with high levels of EVI1 have a poor prognosis and an overall survival time averaging between 10-14 months. EVI1 overexpression confers resistance in leukemia cells, highlighting the need to develop new targeted therapies for EVI1 overexpressing AMLs. Here, we performed an unbiased chemical drug screening by evaluating the single agent activity of a collection of 2,480 oncology-focused, approved and investigational drugs (NCATS Mechanism Interrogation Plates, MIPE v5.0) against a panel of seven AML cell lines. These included four MECOM-r cell-lines (AML-191, AML-194, UCSD-AML1 and HNT-34) and three non-MECOM-r AMLs (MV4-11, OCI-AML3 and SET-2). Exploiting the mechanistic redundancy built in the library, we identified target-level sensitivities in MECOM-r AML cells and relative activity as compared to other AML subtypes.
A collection of 2480 mechanistically annotated dugs (MIPE v5.0) was used to screen four 3q26.2 rearranged AML cell lines and three non-3q26.2 rearranged AML cell lines. This library purposely exploits redundancy by including multiple inhibitors of key onco-targets, while simultaneously encompassing mechanistic diversity, targeting more than 800 distinct mechanisms of action. Briefly, cells were seeded in 5 uL of growth media using a Multidrop Combi dispenser into 1536 well white polystyrene tissue culture treated plates (Corning) at a density of 500cells/well. For each cell-line, for each of the 2480 drugs in MIPE v5.0 library, an 11-point dose curve was generated via a 1536 pin-tool. Plates were incubated for 48 hr at standard incubator conditions, covered by a stainless steel gasketed lid to prevent evaporation. Cell viability was determined by luminescence based, Cell Titer Glo assay (Promega). In detail, 3 uL of Cell Titer Glo were added to each well and plates were incubated at room temperature for 15 min with a stainless-steel lid in place. Luminescence readings were taken using a Viewlux (PerkinElmer) with a 2 s exposure time per plate. Compound dose-response curves were normalized to DMSO and empty well controls on each plate. Quantitative drug activity data from dose-response curves was determined utilizing area Under the Curve (AUC) and Z-transformed AUC (Z-AUC, a mean-centering transformation applied to each individual cell-line screened).
(In general: ATP-based viability assays read luminescence as a measure of living cells.)
Regarding `Cc1noc2c1-c1ccccc1C(c1ccc(Cl)cc1)=N[C@H]2CC(N)=O`, the Potency was 1480 nM (active).

Regarding `COc1cccc2cc(-c3nc(C4CCC(C(=O)O)CC4)n4ncnc(N)c34)[nH]c12` (stereo not given), the Potency is 833 nM (active).

As to `CCCCc1oc2ccc(NS(C)(=O)=O)cc2c1C(=O)c1ccc(OCCCN(CCCC)CCCC)cc1`, the Potency was 11800 nM (active).

For `COc1cc2ncnc(-n3nc(-c4ccccn4)nc3N)c2cc1OC`, the Potency was 2350 nM (active).

For `CC1(C)CC(=O)c2c(C(F)(F)F)nn(-c3ccc(C(N)=O)c(NC4CCC(O)CC4)c3)c2C1` (stereo not given), the Potency was 93.4 nM (active).

For the compound `Cc1cc(C)cc(NC(=O)Cc2ccc(OC(C)(C)C(=O)O)cc2)c1`, the “viability (% of control)” value was 102%.

In the case of `CC(=O)N1CCN(CCOc2ccc(C3CCN(C4=Nn5c(nnc5C(F)(F)F)CC4)CC3)cc2)CC1`, the “viability (% of control)” value was 45.1%.

As for `COc1ccc(S(=O)(=O)Nc2cc(-c3c(O)ccc4ccccc34)c(O)c3ccccc23)cc1`, the Potency is 1660 nM (active).

With `O=C(O)c1cc(O)c2c(c1)C(=O)c1cccc(O)c1C2=O`, the “viability (% of control)” value is 107%.

With `N#Cc1ccnc(N2C(=O)CC[C@H]2C(=O)N(c2cncc(F)c2)[C@H](C(=O)NC2CC(F)(F)C2)c2ccccc2Cl)c1`, the “viability (% of control)” value is 92.6%.

With `COc1cc2c(NC3CCN(C(C)C)CC3)nc(C3CCCCC3)nc2cc1OCCCN1CCCC1`, the Potency is 11800 nM (active).

For `CC(N[C@H]1CCCC[C@H]1NC(=O)c1ccc(Cl)cc1)c1cccc2ccccc12` (stereo not given in full), the Potency is 11800 nM (active).

Regarding `COc1ncc(-c2ccc3c(Nc4cc(Oc5cc(F)cc(F)c5)cc(C(=O)O)c4)c(S(=O)(=O)NC4CC4)cnc3c2)c(OC)n1`, the “viability (% of control)” value is 95.2%.

Take `Cc1cnc(Nc2cccc(CN3CCOCC3)c2)nc1Nc1cccc(S(=O)(=O)NC(C)(C)C)c1`: the Potency is 1660 nM (active).

For `CN1CCN(c2ccc(C(=O)Nc3n[nH]c4ccc(Cc5cc(F)cc(F)c5)cc34)c(NC3CCOCC3)c2)CC1`, the Potency was 5900 nM (active).

In the case of `Cc1cccc(Nc2nc(N[C@@H]3CCCC[C@H]3N)ncc2C(N)=O)c1`, the Potency is 18600 nM (active).

In the case of `CCCn1c(=O)c2[nH]c(-c3cnn(Cc4cccc(C(F)(F)F)c4)c3)nc2n(CC)c1=O`, the “viability (% of control)” value was 100%.

Consider `CNC(=O)c1ccc2cc(C3(O)CCn4cncc43)ccc2c1` (stereo not given), for which the “viability (% of control)” value was 90.3%.

In the case of `CN(C)C/C=C/C(=O)Nc1cccc(C(=O)Nc2cccc(Nc3ncc(Cl)c(-c4c[nH]c5ccccc45)n3)c2)c1`, the Potency was 235 nM (active).

In the case of `Cc1cc2c(cc1C1(c3ccc(C(=O)O)cn3)CC1)C(C)(C)CCC2(C)C`, the “viability (% of control)” value was 109%.

Consider `O=S(=O)(c1cccc2c(I)cccc12)N1CCCNCC1`, for which the “viability (% of control)” value is 86.7%.

On to `COC(=O)N1CCN(Cc2cccc(NC(=O)Nc3ccc(C)nc3)c2F)CC1`, for which the “viability (% of control)” value is 95.2%.

For `CN(Cc1cc(Br)cc(Br)c1N)C1CCCCC1`, the “viability (% of control)” value was 91.4%.

As to `C=Cc1cc(O)cc2nc(-c3ccc(O)c(F)c3)oc12`, the “viability (% of control)” value was 91%.

With `CC(=O)Nc1ccc(C(=O)Nc2ccccc2N)cc1`, the Potency was 11800 nM (active).

Consider `COc1cc([C@@H]2c3cc4c(cc3[C@H](O)[C@H]3COC(=O)[C@@H]23)OCO4)cc(OC)c1OC`, for which the Potency is 417 nM (active).

Take `COC(=O)Nc1ccc(-c2nc(N3CCOCC3)c3cnn(C4CCN(C(=O)OC)CC4)c3n2)cc1`: the Potency is 742 nM (active).

Consider `CC(C)(C)NCC(O)c1ccc(O)c(CO)c1` (stereo not given), for which the “viability (% of control)” value was 103%.

`CC(C)(C)c1cc(C(=O)O)c(NC(=O)Nc2ccc3[nH]ncc3c2)s1`: the “viability (% of control)” value is 112%.

Turning to `Cn1cncc1C(N)(c1ccc(Cl)cc1)c1ccc2c(c1)c(-c1cccc(Cl)c1)cc(=O)n2C` (stereo not given), the Potency was 263 nM (active).

In the case of `c1ccc2c(-c3cnn4cc(-c5ccc(N6CCNCC6)cc5)cnc34)ccnc2c1`, the Potency was 4680 nM (active).

Turning to `CCNC(=O)c1cc2c(-c3cc(OCCN4CCCC4)c(Cl)cc3Cl)nc(N)nc2s1`, the Potency is 1820 nM (active).

`COc1cc2c(Oc3ccc(NC(=O)C4(C(=O)Nc5ccc(F)cc5)CC4)cc3F)ccnc2cc1OCCCN1CCOCC1`: the Potency is 833 nM (active).

In the case of `Cc1cc(SCc2sc(-c3ccc(C(F)(F)F)cc3)nc2C)ccc1OCC(=O)O`, the “viability (% of control)” value was 95.7%.

For `Cc1nc(-c2ccc(OCC(C)C)c(C#N)c2)sc1C(=O)O`, the “viability (% of control)” value was 85.7%.

Take `CC(C)S(=O)(=O)c1ccc2nccc(Nc3ccc4scnc4c3)c2c1`: the Potency was 10500 nM (active).

Consider `CCCCCOC(=O)Nc1nc(=O)n([C@@H]2O[C@H](C)[C@@H](O)[C@H]2O)cc1F`, for which the “viability (% of control)” value was 99.9%.

Consider `Clc1ccccc1C(c1ccccc1)(c1ccccc1)n1ccnc1`, for which the Potency was 18600 nM (active).

For the compound `CC(C)[C@H](O)C(=O)N[C@@H](C)C(=O)N[C@@H]1C(=O)N(C)CCc2ccccc21`, the “viability (% of control)” value was 105%.

On to `Nc1nc(Nc2ccc(S(N)(=O)=O)cc2)nn1C(=O)c1c(F)cccc1F`, for which the Potency is 2950 nM (active).

The record behind these values is PubChem BioAssay (NCATS).
